The panel holds about 83,000 compounds, 20% with a hit somewhere; the sample as a whole holds those more often.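 The test compound was applied at a single concentration to cells in 96-well plates for 48 hours, and percent growth was recorded.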 Calls of active or inactive are those of the source. The calls were made as follows: active = growth percent below 10; inactive = the rest.
Experiments:
Experiment in all cases: NCI-60 one-dose screen, 48 h (100 = growth as untreated, 0 = no growth, -100 = all killed)
Conditions in all cases: 10 µM unless noted
DU-145 prostate = system: DU-145 prostate
K-562 leukemia = system: K-562 leukemia
MALME-3M melanoma = system: MALME-3M melanoma
MDA-MB-231 breast = system: MDA-MB-231 breast
RXF 393 renal = system: RXF 393 renal
SF-268 CNS = system: SF-268 CNS
SF-295 CNS = system: SF-295 CNS
SF-539 CNS = system: SF-539 CNS
UACC-257 melanoma = system: UACC-257 melanoma
M14 melanoma = system: M14 melanoma

Measured: growth

COc1cc2oc(-c3ccc(O)cc3)cc(=O)c2c(O)c1I
inactive: DU-145 prostate 104% | K-562 leukemia 92.6% | MALME-3M melanoma 115% | MDA-MB-231 breast 99% | RXF 393 renal 138% | SF-268 CNS 105% | SF-295 CNS 97% | SF-539 CNS 100% | UACC-257 melanoma 96.6% | M14 melanoma 110%

O=S(=O)(Nc1ncccn1)c1ccc(Nc2ccc3nnc(-c4ccncc4)n3n2)cc1
inactive: DU-145 prostate 108% | K-562 leukemia 102% | MALME-3M melanoma 97.6% | MDA-MB-231 breast 92.2% | RXF 393 renal 118% | SF-268 CNS 98.3% | SF-295 CNS 100% | SF-539 CNS 95.2% | UACC-257 melanoma 103% | M14 melanoma 97.7%

O=C1C(Br)=C(c2ccccc2)C(=O)C(Br)=C1c1ccccc1
inactive: DU-145 prostate 105% | K-562 leukemia 76.2% | MALME-3M melanoma 114% | MDA-MB-231 breast 94.6% | RXF 393 renal 102% | SF-268 CNS 102% | SF-295 CNS 97.9% | SF-539 CNS 98.6% | UACC-257 melanoma 96.2% | M14 melanoma 104%

O=C(Nc1ccc(F)cc1)c1ccc(C(=O)Nc2ccc(F)cc2)cc1
inactive: DU-145 prostate 112% | K-562 leukemia 98.7% | MALME-3M melanoma 101% | MDA-MB-231 breast 102% | RXF 393 renal 105% | SF-268 CNS 107% | SF-295 CNS 91.1% | SF-539 CNS 89.9% | UACC-257 melanoma 101% | M14 melanoma 105%

COc1cc(C(=O)/C=C/c2c(-c3cccs3)nc3sccn23)cc(OC)c1OC
active: DU-145 prostate 3.28% | MDA-MB-231 breast 7.07% | RXF 393 renal -20.7% | SF-295 CNS -35.8% | SF-539 CNS -27.6% | UACC-257 melanoma 5.19% | M14 melanoma 7.73%
inactive: K-562 leukemia 15.4% | MALME-3M melanoma 34.8% | SF-268 CNS 17.7%

COc1ccc(/C=C2\Oc3cc(C)c(Cl)cc3C2=O)cc1OC
inactive: DU-145 prostate 104% | K-562 leukemia 86.6% | MALME-3M melanoma 99.7% | MDA-MB-231 breast 102% | RXF 393 renal 111% | SF-268 CNS 102% | SF-295 CNS 95.7% | SF-539 CNS 92.7% | UACC-257 melanoma 101% | M14 melanoma 96.3%

Clc1ccc(Nc2nc(Nc3ccccc3)nc(Nc3ccc(-c4cc(-c5ccc(Cl)cc5)on4)cc3)n2)cc1
inactive: DU-145 prostate 32.6% | K-562 leukemia 40.2% | MALME-3M melanoma 64.5% | MDA-MB-231 breast 60.5% | RXF 393 renal 74.6% | SF-268 CNS 61.7% | SF-295 CNS 54% | SF-539 CNS 54.2% | UACC-257 melanoma 70.1% | M14 melanoma 41.4%

COc1ccc2nc(-n3nc(C)cc3C)c(-n3nc(C)cc3C)nc2c1
inactive: DU-145 prostate 128% | K-562 leukemia 114% | MALME-3M melanoma 108% | MDA-MB-231 breast 103% | RXF 393 renal 104% | SF-268 CNS 119% | SF-295 CNS 98.7% | SF-539 CNS 107% | UACC-257 melanoma 119% | M14 melanoma 102%

Cc1nc2cc(Nc3nc(Cl)nc(Nc4ccc(F)cc4)n3)ccc2n1Cc1ccccc1
inactive: DU-145 prostate 64% | K-562 leukemia 85.2% | MALME-3M melanoma 107% | MDA-MB-231 breast 82.1% | RXF 393 renal 77.1% | SF-268 CNS 91.1% | SF-295 CNS 96.4% | SF-539 CNS 70.2% | UACC-257 melanoma 89.7% | M14 melanoma 109%

O=C(NC1CC1)c1cc2n(n1)CC(c1ccccc1)N2 (stereo not given)
inactive: DU-145 prostate 107% | K-562 leukemia 103% | MALME-3M melanoma 104% | MDA-MB-231 breast 91.3% | RXF 393 renal 95.6% | SF-268 CNS 95.2% | SF-295 CNS 91.8% | SF-539 CNS 96.3% | UACC-257 melanoma 98.3% | M14 melanoma 101%

COc1ccc(/C=N/NC(=O)c2cnn3c2NC(c2ccccc2)C3)cc1OC1CCCC1 (stereo not given)
inactive: DU-145 prostate 98.3% | K-562 leukemia 70.4% | MALME-3M melanoma 123% | MDA-MB-231 breast 66.6% | RXF 393 renal 104% | SF-268 CNS 93.4% | SF-295 CNS 90.7% | SF-539 CNS 87.2% | UACC-257 melanoma 98.7% | M14 melanoma 93.5%

Cn1c(=O)c2c(-c3ccccc3F)n(-c3ccc4c(c3)OCO4)cc2n(C)c1=O
inactive: DU-145 prostate 110% | K-562 leukemia 78.7% | MALME-3M melanoma 141% | MDA-MB-231 breast 77.1% | RXF 393 renal 83.3% | SF-268 CNS 97.4% | SF-295 CNS 87.9% | SF-539 CNS 92.7% | UACC-257 melanoma 117% | M14 melanoma 117%

O=C1/C(=C/c2ccccc2F)CNC/C1=C\c1ccccc1F
active: DU-145 prostate -11.6% | K-562 leukemia 5.7% | MALME-3M melanoma -9.46% | MDA-MB-231 breast -2.14% | RXF 393 renal -86.2% | SF-268 CNS -11.4% | SF-295 CNS -17.3% | SF-539 CNS -33% | UACC-257 melanoma -46.1% | M14 melanoma -47.3%

O=S(=O)(Nc1ccc(Cl)c(Cl)c1)c1ccc(-c2cnc(C3CC3)o2)cc1
inactive: DU-145 prostate 15.3% | K-562 leukemia 16.2% | MALME-3M melanoma 53.3% | MDA-MB-231 breast 28.4% | SF-268 CNS 47.7% | SF-295 CNS 14.9% | UACC-257 melanoma 63.1% | M14 melanoma 14.1%
active: RXF 393 renal -19.4% | SF-539 CNS -13.5%

COC(=O)c1c2c(c(C)[n+]([O-])c1C)C(=O)C(NCc1ccc(O)cc1)=CC2=O
active: DU-145 prostate -69.2% | K-562 leukemia 6.74% | MALME-3M melanoma -98.5% | MDA-MB-231 breast -10.3% | RXF 393 renal -4.53% | SF-268 CNS -9.31% | SF-295 CNS -9.04% | SF-539 CNS -59.7% | UACC-257 melanoma -62.4% | M14 melanoma -76.5%

COc1ccc(OC)c(/C=C2\Oc3cc(O)ccc3C2=O)c1
inactive: DU-145 prostate 77.5% | K-562 leukemia 93.2% | MALME-3M melanoma 76% | MDA-MB-231 breast 103% | RXF 393 renal 80.5% | SF-268 CNS 87.3% | SF-295 CNS 98.6% | SF-539 CNS 95.4% | UACC-257 melanoma 103% | M14 melanoma 73.2%

NC(=O)c1cccc(-n2ccc3cc(NC(=O)Nc4ccc(Cl)c(Cl)c4)ccc32)n1
inactive: DU-145 prostate 83.7% | K-562 leukemia 63.4% | MALME-3M melanoma 85% | MDA-MB-231 breast 79.1% | SF-268 CNS 83% | SF-295 CNS 68.8% | SF-539 CNS 64.1% | UACC-257 melanoma 89.9% | M14 melanoma 78%
active: RXF 393 renal 6.33%

CC1SC(c2cccc(Oc3ccccc3)c2)N(CCc2cccs2)C1=O (stereo not given)
active: DU-145 prostate -6.09% | K-562 leukemia 9.44% | MALME-3M melanoma -72.7% | MDA-MB-231 breast -47.5% | RXF 393 renal -90.6% | SF-268 CNS -5.54% | SF-295 CNS -35.6% | SF-539 CNS -82.3% | UACC-257 melanoma -45.1% | M14 melanoma -74%

CC1CCCCN1S(=O)(=O)c1ccc(CN=C=S)cc1 (stereo not given)
inactive: DU-145 prostate 63.8% | MALME-3M melanoma 87.1% | MDA-MB-231 breast 51.1% | RXF 393 renal 51.9% | SF-268 CNS 91.1% | SF-295 CNS 99.6% | SF-539 CNS 78.3% | UACC-257 melanoma 79.9% | M14 melanoma 42%
active: K-562 leukemia 9.18%

CCCC1=NNC(=O)C1
inactive: DU-145 prostate 125% | K-562 leukemia 100% | MALME-3M melanoma 101% | MDA-MB-231 breast 122% | RXF 393 renal 113% | SF-268 CNS 108% | SF-295 CNS 97.5% | SF-539 CNS 89.8% | UACC-257 melanoma 90.9% | M14 melanoma 104%

COc1cc(CNCCN2C(=O)c3ccc4c5c(ccc(c35)C2=O)C(=O)N(CCNCc2cc(OC)c(OC)c(OC)c2)C4=O)cc(OC)c1OC
active: DU-145 prostate -56.8% | K-562 leukemia -4.93% | MALME-3M melanoma -50.5% | MDA-MB-231 breast -83.9% | RXF 393 renal -94.9% | SF-268 CNS -46.8% | SF-295 CNS -68% | SF-539 CNS -84% | UACC-257 melanoma -70.9% | M14 melanoma -96.9%

Source: PubChem BioAssay (NCI)
